# Source: PubChem BioAssay
# This is a sample that favours compounds with a hit; in the whole collection about 0.8% have one here.
# FEN1 inh: qHTS Assay for the Inhibitors of Human Flap endonuclease 1 (FEN1); P39748; Recombinant FEN1 flap cleavage, fluorescence, 15 min; Potency, µM (top dose mostly 114 µM), for inactives: at the top dose activity change, negative = inhibition, actives largely listed as inhibitors; 390,000 compounds, 0.35% hits; further: potency means the concentration at half of the fitted maximal effect; on the % scale 0 is the no-effect control and ±100 the full control effect; nearly all actives have a fitted effect of over 65% in size
#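 FEN1 at 10 nM, compound pretreatment for 15 min (room temperature), 50 nM final substrate to initiate; endpoint reads at 0 and 15 min; DMSO-only plates used as vehicle background.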
# TDP1 inh: qHTS Assay for Inhibitors of Tyrosyl-DNA Phosphodiesterase (TDP1). Tyrosyl-DNA phosphodiesterase 1 (Homo sapiens), Q9NUW8. 350,000 compounds, 0.28% hits. recombinant TDP1, AlphaScreen DNA substrate cleavage. Potency, µM (titrated, usually from 130 µM), for the others: at the highest dose activity change, negative = inhibition, usual class: inhibitors; further: potency means the concentration at half of the fitted maximal effect; on the % scale 0 is the no-effect control and ±100 the full control effect; nearly all actives have a fitted effect of over 40% in size
#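 Tdp1 1 nM final; 15 min RT w/ cpd; substrate 15 nM, 5 min; beads 10 ug/ml, 10 min; AlphaScreen read. Neg ctrl: no enzyme.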
# Tb PFK inh-1: qHTS Assay to Find Inhibitors of T. brucei phosphofructokinase | Potency, µM (titrated, usually from 57.5 µM), for the others: top-dose activity, negative = inhibition, usual class: inhibitors | T. brucei PFK, ADP-Glo luminescence | 330,000 compounds, 0.17% hits;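 further: potency means the concentration at half of the fitted maximal effect; 0% = uninhibited 1x PFK enzyme wells and -100% = no-enzyme wells; nearly all actives have a fitted effect of over 60% in size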
#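 Compounds were pin-transferred as a titration series up to 57 uM into substrate buffer (0.5 mM F6P, 0.1 mM ATP, pH 8.0), then 1.25 nM PFK was added and reactions ran 45 min before ADP-Glo detection.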
# APE1 inh: qHTS Assay for Inhibitors of the Human Apurinic/apyrimidinic Endonuclease 1 (APE1); 350,000 compounds, 0.35% hits; AID 2517, 2012; recombinant APE1, TAMRA/BHQ-2 abasic DNA cleavage fluorescence; Potency, µM (doses to about 65.8 µM), inactives show top-dose activity change, negative = inhibition, actives largely listed as inhibitors; DNA repair nuclease/redox regulator APEX1 (Homo sapiens), P27695;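 further: potency means the concentration at half of the fitted maximal effect; plate controls were vehicle for no effect and reference inhibitor for full effect; nearly all actives have a fitted effect of over 55% in size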
# Target sequence (P27695 whole entry, looked up): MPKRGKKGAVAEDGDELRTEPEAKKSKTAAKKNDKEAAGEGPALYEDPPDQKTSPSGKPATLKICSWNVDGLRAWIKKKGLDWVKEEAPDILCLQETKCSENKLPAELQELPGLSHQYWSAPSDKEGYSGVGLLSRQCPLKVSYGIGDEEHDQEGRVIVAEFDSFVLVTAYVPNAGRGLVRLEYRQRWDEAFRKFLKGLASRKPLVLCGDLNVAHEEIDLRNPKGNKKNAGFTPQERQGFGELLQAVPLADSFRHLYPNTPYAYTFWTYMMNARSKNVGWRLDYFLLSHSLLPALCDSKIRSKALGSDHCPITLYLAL
#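 APE1 at 0.75 nM preincubated 15 min at room temperature with compound. Reaction then started with 50 nM double-stranded THF-abasic substrate labelled with TAMRA/BHQ-2, and 525/598 nm fluorescence read kinetically. Activity taken as third-minus-first read difference, normalized to DMSO and NSC13755 controls.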
# Tb PGK inh: qHTS Assay to Find Inhibitors of Phosphoglycerate Kinase; AID 602233, 2012; 380,000 compounds, 0.043% hits; Phosphoglycerate kinase, glycosomal (Trypanosoma brucei brucei), P07378; PGK/GAPDH coupled, Kinase-Glo luminescence, 60 min; Potency, µM (series often up to 57.5 µM), for the others: top-dose activity change, negative = inhibition, hits mostly inhibitors; further: potency means the concentration at half of the fitted maximal effect; on the % scale 0 is the no-effect control and ±100 the full control effect; nearly all actives have a fitted effect of over 60% in size
# Target sequence (P07378 whole entry, looked up): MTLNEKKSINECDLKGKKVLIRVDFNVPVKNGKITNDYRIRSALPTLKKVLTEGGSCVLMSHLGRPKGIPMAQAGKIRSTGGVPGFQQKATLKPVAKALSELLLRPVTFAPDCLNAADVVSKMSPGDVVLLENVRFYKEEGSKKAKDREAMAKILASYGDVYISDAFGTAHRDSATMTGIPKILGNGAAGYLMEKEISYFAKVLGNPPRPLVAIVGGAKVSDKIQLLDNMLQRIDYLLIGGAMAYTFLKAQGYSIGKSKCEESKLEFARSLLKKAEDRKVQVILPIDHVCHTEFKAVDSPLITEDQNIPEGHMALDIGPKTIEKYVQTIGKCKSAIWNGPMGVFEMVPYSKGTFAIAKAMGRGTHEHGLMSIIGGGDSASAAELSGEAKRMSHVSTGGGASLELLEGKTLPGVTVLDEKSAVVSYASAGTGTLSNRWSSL
#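 Luminescent ATP detection (Kinase-Glo Plus) follows a 60-minute room-temperature incubation, with wells lacking PGK as controls. Buffer: 100 mM TEA (pH 7.6), 5 mM MgCl2, 0.01% Tween-20. Coupling enzyme GAPDH (100 nM final) supplies unstable 1,3-BPG in-well.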
# PI4K2A block: qHTS for small molecular inhibitors of PI4K2A; activity change, negative = inhibition, % at 76.9 µM; 420,000 compounds, 0.13% hits; purified PI4K2A, ADP-Glo luminescence, 1 h; hits give low values; AID 1346378, 2018; Phosphatidylinositol 4-kinase type 2-alpha (Homo sapiens), Q9BTU6; in the data active means activity change below about -50%; inconclusive means mostly about -30% to -49%;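 further: -100% = wells without enzyme as full effect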
#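 ADP-Glo luminescence measured ADP generated by PI4K2A enzyme (4 ug/mL before mixing) with 1.2 mM PI substrate (pre-mix) and 300 microM ATP (pre-mix). Tris pH7.5 buffer with MgCl2, Triton X-100; 1 h reaction at ambient temperature.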
# TbPFK ATP: Tb PFK orthogonal confirmatory assay using ATP depletion (Kinase-Glo Plus) as an alternative measure of Tb PFK activity: Hit Validation | shares compounds with Tb PFK inh-1 | Tb PFK enzyme, ATP depletion, Kinase-Glo Plus luminescence | Potency, µM (top dose mostly 57.5 µM), without a hit: top-dose inhibition | 1,100 compounds, 47% hits | AID 504636, 2011; calls by dose curve; further: potency means the concentration at half of the fitted maximal effect; nearly all actives have a fitted effect of over 60% in size
# Tb PFK inh-2: Inhibitors of T. brucei phosphofructokinase: Hit Validation | shares compounds with Tb PFK inh-1 | purified T. brucei PFK, ADP-Glo luminescence, 45 min | Potency, µM (doses to about 57.5 µM), for inactives: top-dose activity change, negative = inhibition, hits mostly inhibitors | 1,100 compounds, 41% hits | AID 504637, 2011;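 further: potency means the concentration at half of the fitted maximal effect; plate controls were full PFK enzyme control for no effect and no enzyme control for full effect; nearly all actives have a fitted effect of over 60% in size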
# * marks the source's active call; other numbers are inactive results; i = inactive; ? = inconclusive; · = not tested or not shown; [ ] = another dose, or the depositor's remark. Unless noted, the call rests on the fitted dose curve; in most records, active means well fitted curve in the direction sought with a large enough effect; inconclusive means small, poorly fitted or top-dose-only effect, or another doubt; inactive means no such curve, though single readings can be large; an effect the other way counts as inactive or inconclusive.
SMILES,FEN1 inh,TDP1 inh,Tb PFK inh-1,APE1 inh,Tb PGK inh,PI4K2A block,TbPFK ATP,Tb PFK inh-2
O=C(CSc1nnc(CNc2ccc(F)cc2)o1)N1CCN(C(=O)c2ccco2)CC1,6%,7%,?,-1%,4%[11.5 µM],-3,15µM*,24µM*
O=C1c2ccccc2C(=O)N1SC1CCCCC1,-5%,4%,?,-3%,i,15,9.5µM*,15µM*
CN(C)c1ccc(C=C2C(=O)NC(=O)NC2=O)cc1,-20%,·,·,·,-9%,-11,·,·
O=C(Cn1cnc([N+](=O)[O-])c1)Nc1ccc(F)c(Cl)c1,-23%,·,24µM*,49%,5%,-2,7.6µM*,11µM*
BrCCBr,·,17%,·,1%,·,·,·,·
CCCCNC(=O)Oc1c(Br)cc2sc(=O)oc2c1Br,·,·,12%,?,·,·,·,·
CC(C)C1O/C(=N/C(=O)Nc2ccc(Cl)c(Cl)c2)NC1=O (configuration not stated),-5%,3%,9.5µM*,0%,7%,-3,24µM*,27µM*
C=C(Cl)CCl,·,5%,·,3%,·,·,·,·
O=c1c2ccccc2sn1-c1ccc(F)cc1,79µM*,-2%,3.4µM*,21%,-3%,-14,16%,?
COc1nccnc1NS(=O)(=O)c1ccc(NCc2cc(Br)ccc2O)cc1,4%,2%,?,39%,-11%,-3,?,-18%
NC(=O)OCCCc1ccccc1,-1%,6%,·,·,-2%,-1,·,·
CCc1nn2c(N)c(/C=C3\C=Nc4ccccc43)c(=O)nc2s1,-8%,·,?,14%,-11%,2,-26%,?
Cc1ccc(-c2c[n+](Cc3ccc(Cl)c(Cl)c3)c3n2CCC3)cc1,0%,3%,6µM*,22%,i,0,4.8µM*,13µM*
O=C(Nc1ccc(Cl)cc1)Nc1ccc(S(=O)(=O)Nc2ncccn2)cc1,-5%,-5%,15µM*,?,-2%,-8,8.5µM*,27µM*
CCN1CCN(C(=S)c2ccc(Cl)cc2)CC1,0%,1%,11µM*,3%,2%,-21,7.6µM*,24µM*
Cc1ccc(NC2=C(NC(=O)c3ccccc3)C(=O)c3ccccc3C2=O)cc1Cl,-9%,9%,?,-5%,i,-20,?,6.7µM*
CCOC(=O)c1sc(=S)n(C)c1NC(=O)c1ccccc1,1%,-5%,?,-3%,0%,2,21µM*,?
Clc1cc(Cl)c(Cl)c(Cl)c1,·,1%,·,7%,·,·,·,·
CCC(C)(C)O,·,6%,·,-2%,·,·,·,·
c1ccc2nc3ccccc3cc2c1,?,7%,·,-3%,·,·,·,·
O=C(NCCCN1CCOCC1)c1sc2cc([N+](=O)[O-])ccc2c1Cl,?,-5%,11µM*,0%,3%,2,3.4µM*,4.3µM*
Clc1ccc(COc2ccccn2)cc1Cl,5%,-2%,17µM*,0%,4%,12,12µM*,27µM*
CCN(CC)c1ccc2nc3ccccc3[n+](CC)c2c1,?,12%,15µM*,5%,?,-55*,-17%,?
CCOc1ccc(C(c2c(C)[nH][nH]c2=O)c2c(C)[nH][nH]c2=O)cc1OC,-17%,7%,?,-2%,1%,-26,?,-29%
O=C(NC(=O)c1c(F)cccc1F)Nc1ccc(Cl)cc1,·,2%,·,-9%,·,·,·,·
SMILES,FEN1 inh,TDP1 inh,Tb PFK inh-1,APE1 inh,Tb PGK inh,PI4K2A block,TbPFK ATP,Tb PFK inh-2
NS(=O)(=O)c1ccc(CCNC(=O)c2ccc(Cl)c(S(=O)(=O)N3CCCCC3)c2)cc1,?,-2%,-2%,1%,5%,-10,·,·
O=S1(=O)N(Cc2ccccc2)CCCN1Cc1cccc(Cl)c1,-12%,·,·,·,13%,-4,·,·
CCSS(=O)(=O)c1cccc2cccnc12,-32%,8%,21µM*,3%,6%,-12,8.5µM*,19µM*
Oc1c(Cl)cccc1Cl,·,3%,·,4%,·,·,·,·
CCOC(=O)C1OC1(C)c1ccccc1 (configuration not stated),·,10%,·,1%,·,·,·,·
c1nc[n]([Sn]([CH]2CCCCC2)([CH]2CCCCC2)[CH]2CCCCC2)n1,·,4%,·,-3%,·,·,·,·
Cc1cccc(N2C(=O)NC(=O)/C(=C\C=C\c3ccco3)C2=O)c1,?,-4%,?,?,-12%,?,·,·
O=C(NC12CC3CC(CC(C3)C1)C2)OC1CN2CCC1CC2 (configuration not stated),0%,-4%,-1%,-5%,i,2,·,·
Cc1cccc(NC(=O)COc2ccc(/C=N\n3cnnc3)cc2)c1,-9%,9%,?,6%,-10%,4,?,-18%
COC[C@@H](NC(C)=O)C(=O)NCc1ccccc1,·,·,·,·,·,2,·,·
Cc1c(Cl)cnc(NC(=O)COC(=O)c2ccc3ncsc3c2)c1Cl,-6%,·,?,-4%,i,-5,-35%,?
Clc1ccc(CN2C3=NCCN3c3ccccc32)cc1Cl,-9%,4%,6.7µM*,2%,-1%,-5,3µM*,6µM*
